PubChem BioAssay (NCATS)
Values joined by “and” are separate entries in the source; they are usually repeats but may differ in a detail not shown here. Identical values can stand only once. Results filed as inconclusive are left out. A call without a number means that no potency is given here. Some structures have more than one record in an assay (separate samples or runs), and their calls can disagree. A number with no mark means an inactive call. Active and inactive are the calls of the source. Calls come from the whole dose curve; as a rule, active = well fitted inhibition curve with a large enough effect; inconclusive = small, poorly fitted or top-dose-only effect; inactive = flat fitted curve, though single readings scatter.

How the values were obtained:
CRL-7250 = normal cell line; test: Cytotoxic Profiling of Annotated Libraries Using Quantitative High-Throughput Screening (AID 1296008); conditions: Five cell lines viability, CellTiter-Glo ATP luminescence, 48-72 h; max response: hits give low values
Outline: (§1)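 Compounds were pin-transferred onto cells and incubated 48 or 72 hr at 37 degree Celsius, 95% humidity. CellTiter-Glo was added, plates sat 10 min at room temperature, then ATP-coupled luminescence was imaged as the viability read-out.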

HEK293 = test: as above; conditions: Five cell lines viability, CellTiter-Glo ATP luminescence, 48-72 h; max response: hits give low values
Outline: as §1

HaCat [1] = test: as above; conditions: Five cell lines viability, CellTiter-Glo ATP luminescence, 48-72 h; max response: hits give low values
Outline: as §1

KB-3-1 = test: as above; conditions: Five cell lines viability, CellTiter-Glo ATP luminescence, 48-72 h; max response: hits give low values
Outline: as §1

NIH3T3 = test: as above; conditions: Five cell lines viability, CellTiter-Glo ATP luminescence, 48-72 h; max response: hits give low values
Outline: as §1

HACAT [2] = test: qHTS assay to identify novel small-molecules to repurpose for Merkel cell carcinoma treatment (AID 1296009); conditions: MCC and control cell lines, CellTiter-Glo viability, 72 h; series mostly up to 44.8 µM
Outline: (§2)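 Viability readout: ATP luminescence (CellTiter-Glo) after 72 hr drug exposure at 37 degree celsius. Dose-response format was 8 points for NPC and 11 points for MIPE; data normalized to in-plate controls.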

HEK293T = test: as above; conditions: MCC and control cell lines, CellTiter-Glo viability, 72 h; at 44.8 µM (top of the series) unless noted
Outline: as §2

MCC-13 = test: as above; conditions: MCC and control cell lines, CellTiter-Glo viability, 72 h; series mostly up to 46 µM
Outline: as §2

MCC-26 = test: as above; conditions: MCC and control cell lines, CellTiter-Glo viability, 72 h; series mostly up to 46 µM
Outline: as §2

MKL-1 = test: as above; conditions: MCC and control cell lines, CellTiter-Glo viability, 72 h; series mostly up to 46 µM
Outline: as §2
Note: nearly all actives have a fitted effect of over 60% in size.
Potency is the fitted concentration of half-maximal effect.

Row | SMILES | max response (CRL-7250) | outcome (CRL-7250) | outcome (HEK293) | outcome (HaCat [1]) | max response (KB-3-1) | max response (NIH3T3) | Potency (HACAT [2]) | outcome (HEK293T) | Potency (MCC-13) | Potency (MCC-26) | Potency (MKL-1) | max response (HEK293) | max response (HaCat [1]) | outcome (KB-3-1) | outcome (NIH3T3) | Potency (CRL-7250) | Potency (KB-3-1) | Potency (HEK293)
1 | COc1ccc2c(OCc3nnc4ccc(-c5ccccc5)nn34)ccnc2c1 | -1.03% | inactive | inactive | inactive | -1.11% and 9.78% | -4.81% and -9.25% | inactive | inactive | inactive | inactive | inactive | – | – | – | – | – | – | –
2 | C1Cc2[nH]nc(-c3nn[nH]n3)c2C1 | -5.71% and 4.92% | – | inactive | inactive | 5.58% | – | inactive | inactive | inactive | – | inactive | 2.99% | -5.07% | inactive | inactive | – | – | –
3 | Nc1nc(NCCNc2ncc(-n3ccnc3)c(-c3ccc(Cl)cc3Cl)n2)ccc1[N+](=O)[O-] | -3.28% | – | – | inactive | – | 4.08% | inactive | – | inactive | inactive | inactive | 4.96% | – | inactive | inactive | 5.8 µM (active) | 20.6 µM (active) | –
4 | Cc1cc(Nc2ncnc3ccc(-c4ccc(CNCCS(C)(=O)=O)o4)cc23)ccc1Oc1ccn2ncnc2c1 | – | – | – | – | -26.8% | -81.1% | – | – | inactive | inactive | 14.8 µM (active) | -117% | -107% | – | – | 3.32 µM (active) and 23.1 µM (active) | 11.8 µM (active) | 4.18 µM (active)
5 | CCCNC(=O)Nc1ccc(Oc2ncnc3cc(OC)c(OC)cc23)cc1Cl | -26.7% and 2.06% | – | inactive | – | 4.92% | -7.41% and 0.662% | – | inactive | inactive | – | inactive | -15.3% | 0.131% and 2.87% | – | – | – | – | –
6 | O=C(c1cncc(Br)c1)N1CCC(N2CCCC2)CC1 | -7.35% | inactive | – | – | 1.64% | 4.3% and 2.16% | – | – | inactive | inactive | inactive | 2.69% and -9.71% | 2.29% and 3.12% | inactive | – | – | – | –
7 | CNC(=O)c1ccc(N2C(=S)N(c3cnc(C#N)c(C(F)(F)F)c3)C(=O)C23CCC3)cc1F | -2.94% | inactive | inactive | – | -8.3% | 0.376% | – | inactive | – | – | – | – | -2.38% and -0.362% | inactive | inactive | – | – | –
8 | O=c1c2ccccc2nc2n1CCc1c-2[nH]c2ccccc12 | 3.31% | – | – | inactive | 4.3% and 8.09% | 0.849% and 0.542% | inactive | – | inactive | inactive | inactive | -12.5% | -7.58% | – | – | – | – | –
9 | Cn1c(CNc2ccc(C(=N)N)cc2)nc2cc(C(=O)N(CCC(=O)O)c3ccccn3)ccc21 | -5.55% | – | – | – | -2.52% | – | – | – | inactive | inactive | inactive | -4.52% | -0.657% and -2.49% | inactive | inactive | 7.24 µM (active) | – | –
10 | CCCCCCCCCC(=O)N[C@@H](Cc1c[nH]c2ccccc12)C(=O)N[C@H](CC(N)=O)C(=O)N[C@@H](CC(=O)O)C(=O)N[C@@H]1C(=O)NCC(=O)N[C@@H](CCCN)C(=O)N[C@@H](CC(=O)O)C(=O)N[C@H](C)C(=O)N[C@@H](CC(=O)O)C(=O)NCC(=O)N[C@H](CO)C(=O)N[C@@H]([C@@H](C)CC(=O)O)C(=O)N[C@@H](CC(=O)c2ccccc2N)C(=O)O[C@@H]1C | – | inactive | inactive | inactive | – | -13.2% | inactive | inactive | inactive | inactive | inactive | 3.78% | -26.3% | inactive | inactive | – | – | –
11 | CC1COC2(CCN(c3nc(=O)c4cc(C(F)(F)F)cc([N+](=O)[O-])c4s3)CC2)O1 (centres undefined) | – | inactive | inactive | – | 8.43% and -3.92% | – | – | inactive | inactive | inactive | inactive | 2.26% | 0.136% | – | inactive | – | – | –
12 | CCNC(=O)Nc1ccc2ncc(Nc3ccc(C)cc3)nc2n1 | -2.45% | inactive | – | – | -0.0839% | 4.76% and -10.1% | – | – | inactive | – | – | 1.18% and 1.8% | -7.35% and 2.38% | inactive | – | – | – | –
